This note sets out measurements from PubChem BioAssay AID861 (The Scripps Research Institute Molecular Screening Center, 2007).

Structures are written as SMILES. Among all 200,000 compounds or so, about 360 (0.18%) were called active. Only a selection was taken, and actives are over-represented in it overall. Values without a mark were called inactive. Cut-off read from the data, not from the text of the source: active = inhibition above about 25%; inactive = the rest.

One may read the inhibition as the change of the read-out against control, counted positive when it falls.

Sequence of Toll-like receptor 4 (Homo sapiens) + Myeloid differentiation primary response protein MyD88 (Homo sapiens) (O00206 whole entry, looked up): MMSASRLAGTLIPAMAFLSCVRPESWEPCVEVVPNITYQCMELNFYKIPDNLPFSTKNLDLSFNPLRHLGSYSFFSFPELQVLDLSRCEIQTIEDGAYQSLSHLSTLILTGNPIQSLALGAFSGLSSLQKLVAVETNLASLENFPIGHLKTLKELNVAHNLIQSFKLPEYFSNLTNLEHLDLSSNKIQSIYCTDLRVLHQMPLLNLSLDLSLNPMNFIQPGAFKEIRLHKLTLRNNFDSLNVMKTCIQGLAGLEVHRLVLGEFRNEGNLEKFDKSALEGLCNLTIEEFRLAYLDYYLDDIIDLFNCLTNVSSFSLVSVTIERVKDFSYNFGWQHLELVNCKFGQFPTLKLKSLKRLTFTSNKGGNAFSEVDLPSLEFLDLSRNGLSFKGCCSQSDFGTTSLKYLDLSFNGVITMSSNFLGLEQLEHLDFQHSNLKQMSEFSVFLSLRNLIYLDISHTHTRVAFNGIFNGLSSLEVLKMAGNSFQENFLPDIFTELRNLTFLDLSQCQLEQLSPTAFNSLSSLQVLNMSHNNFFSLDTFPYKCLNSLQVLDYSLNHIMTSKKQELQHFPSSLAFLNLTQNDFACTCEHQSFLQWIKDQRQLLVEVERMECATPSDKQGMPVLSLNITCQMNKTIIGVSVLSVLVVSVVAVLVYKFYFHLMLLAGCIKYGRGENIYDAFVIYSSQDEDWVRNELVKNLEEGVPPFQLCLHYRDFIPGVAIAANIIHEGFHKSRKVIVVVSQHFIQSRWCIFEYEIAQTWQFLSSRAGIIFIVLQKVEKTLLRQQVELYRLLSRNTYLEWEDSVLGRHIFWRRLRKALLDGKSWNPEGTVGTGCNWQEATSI
Sequence of Toll-like receptor 4 (Homo sapiens) + Myeloid differentiation primary response protein MyD88 (Homo sapiens) (Q99836 whole entry, looked up): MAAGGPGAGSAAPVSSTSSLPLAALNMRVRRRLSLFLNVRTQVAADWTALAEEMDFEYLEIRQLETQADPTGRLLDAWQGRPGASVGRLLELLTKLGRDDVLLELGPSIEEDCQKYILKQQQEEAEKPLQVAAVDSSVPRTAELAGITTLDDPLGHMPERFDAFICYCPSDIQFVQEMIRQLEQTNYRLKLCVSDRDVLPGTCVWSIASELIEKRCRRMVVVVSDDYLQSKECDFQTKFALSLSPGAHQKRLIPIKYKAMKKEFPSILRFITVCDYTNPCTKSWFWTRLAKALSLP

This test addresses Toll-like receptor 4 (Homo sapiens) + Myeloid differentiation primary response protein MyD88 (Homo sapiens) (UniProt O00206+Q99836). Nature of the test: inhibitors of TLR4-MyD88 association in cells, primary screen, cell-based, HeLa CL3-4, BLA complementation, FRET ratio (AID 861).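 Note: 0% = vehicle and 100% = reference inhibitor.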 The conditions noted are these: HeLa CL3-4 TLR4/MyD88 BLA complementation, at 8.4 µM, hits give high values.
With `O=C(Cc1ccccc1)NCc1ccc(F)cc1`, the inhibition was -9.59%.

On to `Cc1nccn1CCCNC(=O)CC1C(=O)NCCN1Cc1ccc(Cl)c(F)c1` (stereo not drawn), for which the inhibition was -15.6%.

For the molecule `CCOc1ccc(NC(=O)CN(C)CC(=O)NC(C)c2ccccc2)cc1OCC` (stereo not drawn), the inhibition was -3.92%.

On to `COc1cc(NC(=O)COC(=O)c2cnc(C)cn2)c(C)cc1[N+](=O)[O-]`, for which the inhibition is 0.72%.

In the case of `Cc1ccc(NC(=O)c2cc([N+](=O)[O-])ccc2Cl)c(O)c1`, the inhibition was -13.5%. Turning to `CC(=O)C1C(c2ccc(Cl)cc2)c2c(n[nH]c2C)CC1(C)O` (stereo not drawn), the inhibition was -3.07%.

In the case of `Cc1[nH]c2ccccc2c1/C=N\NC(=O)Cn1nnc(-c2ccccc2)n1`, the inhibition is -5.01%. As for `CSCCC(NS(=O)(=O)c1ccc2c(c1)oc(=O)n2C)C(=O)NC1CCCc2ccccc21` (stereo not drawn), the figure is 7.47%; as for `Cn1cc(CN2CCC(C(O)CCc3ccccc3)CC2)c(-c2ccccc2F)n1` (stereo not drawn), -13.8%; as for `CCOc1cccc(/C=C/c2ccc3ccccc3n2)c1OC(C)=O`, 8.04%.

In the case of `O=C(Nc1ccccc1Cc1ccccc1)c1ccc2c(c1)SC1=NS(=O)(=O)CCN12`, the inhibition was 14.2%. As for `O=C1CC(c2ccccc2)=NN1c1ccc([N+](=O)[O-])cc1`, the figure is 7.06%; as for `CCCNC(=S)N1CCCC(c2nc3ccccc3[nH]2)C1` (stereo not drawn), -4.57%; as for `Cn1nnnc1-c1cc(Cl)cc(Cl)c1`, -10.5%. To `CSc1ccc(/C=N/N2CCN(Cc3ccccc3Cl)CC2)cc1` belongs 8.51%. To `CC(=O)Nc1ccc(CN2CCN(Cc3ccc(F)c(F)c3)C(CCO)C2)cc1` (stereo not drawn) belongs -0.85%; to `Cc1nc(N2CCN(c3ncccn3)CC2)c2oc3ccccc3c2n1`, 7.8%; to `COc1cccc(C(=O)Nc2cc3c(cc2Br)OCCCO3)c1`, 5.11%.

For `CC(C)CCN1C(=O)c2ccc(C(=O)Nc3cccc(S(N)(=O)=O)c3)cc2C1=O`, the inhibition was 1.58%. For `CC(C)c1csc(CN2CCC(CO)(Cc3ccccc3)CC2)n1`, the inhibition was -3.76%.

For `CSC(=S)N/N=C/c1c[nH]c2ccccc12`, the inhibition is -16.8%. On to `O=C(/C=C/c1ccc(F)cc1)NCCNC(=O)/C=C/c1ccc(F)cc1`, for which the inhibition is -2.71%. To `CN(C)CCCCCN(C)Cc1cc2ccccc2o1` belongs 6.13%; to `Cc1ccc(NC2=C(Cl)C(=O)OC2OC(=O)c2ccccc2C)cc1` (stereo not drawn), -14.9%.

As to `O=C(Nc1ccc(-n2ccnc2P(=O)(O)c2ccccc2)cc1)c1ccccc1Br`, the inhibition was -8.07%. To `O=C(NCC1CCCO1)C1CCN(C2CCN(C(=O)C3CCCCC3)CC2)CC1` (stereo not drawn) belongs -1.44%.

With `O=C(COC(=O)Cc1ccc(F)cc1)Nc1cc(S(=O)(=O)N2CCOCC2)ccc1N1CCCC1`, the inhibition is -6.48%. As for `Cc1cc(C)c2c(n1)sc1c(=O)n(-c3ccccc3)c(=O)[nH]c12`, the figure is 13.9%; as for `CC(C)(C)NC(=O)NC(=O)COC(=O)Cc1ccc(Cl)cc1Cl`, 16.8%. Regarding `COc1cc(CN2CCNC(=O)C2CC(=O)NCCc2ncccc2C)cc(OC)c1` (stereo not drawn), the inhibition is -11.2%. To `O=C(/C=C/c1ccc(N2CCOCC2)cc1)c1ccccc1` belongs 27.9% (active); to `Cc1nc(N=C(N)N)nc2c(C)cccc12`, -6.85%. To `CC(=O)NCCc1nc2cc(NC(=O)c3ccccc3)ccc2n1C` belongs -9.04%; to `Cc1ccc(Nc2c(F)c(F)c(F)c(F)c2C(=O)O)c(C)c1`, -9.32%; to `CCN(CC(=O)NC1CCS(=O)(=O)C1)S(=O)(=O)c1ccccc1` (stereo not drawn), 1.44%. Regarding `C=CCN(CC=C)CCOc1ccccc1[N+](=O)[O-]`, the inhibition is 9.15%. As for `CCN(CC)c1ccc2oc(=O)c(C)nc2c1`, the figure is 26.6% (active). Take `CCNC(=O)N1c2ccccc2Sc2ccccc21`: the inhibition is 7.55%. Regarding `Cc1ccccc1-n1cc(CNC(=O)CC2C(=O)NCCN2C/C=C/c2ccccc2)cn1` (stereo not drawn), the inhibition was -13.3%. As for `Cc1cccc2cc(CN(Cc3cccs3)C(=S)NCc3ccco3)c(=O)[nH]c12`, the figure is 6.03%. As for `C/C=C/c1ccc(OCCOc2ccc(C=O)cc2OC)c(OC)c1`, the figure is -6.21%. For `O=C(CO/N=C/c1ccccc1OC(F)F)NC1CCCC1`, the inhibition is 16.4%. To `CNC(=O)c1ccsc1NC(=O)c1ccc(S(=O)(=O)N2CCOCC2)cc1` belongs 0.17%; to `CCCn1c(=S)[nH]c2ccc(C(F)(F)F)cc21`, -6.93%; to `Cc1cc(C)n(CCNCc2c(C(=O)N3C[C@@H](C)O[C@@H](C)C3)nc3ccc(Cl)cn23)n1`, -4.55%. To `CCOc1ccc(C(C)=O)cc1COC(=O)c1cnc(Cl)c(Cl)c1` belongs 15.1%. As for `Cc1c(Cl)cccc1NC(=S)N(Cc1ccccc1)Cc1cccnc1`, the figure is 1.23%.

Take `COc1ccc(C2OCC3(CO2)SC(=O)NC3=O)cc1OC` (stereo not drawn): the inhibition was 6.58%.

On to `S=c1[nH]nc(-c2ccccc2)n1/N=C/c1c[nH]c2ccccc12`, for which the inhibition was -1.22%.

As to `Cc1ccc(NC(=O)c2ccccn2)cc1S(=O)(=O)N1CCOCC1`, the inhibition was -12.9%. As for `CC(CC(=O)O)C(=O)c1ccc(Cl)c([N+](=O)[O-])c1` (stereo not drawn), the figure is 1.72%; as for `Cc1cccc(COc2ccccc2/C=N/Nc2ccc([N+](=O)[O-])cc2)c1`, 28.7% (active); as for `CC(=O)c1ccc(N=C2SCCCN2C(=O)C2CCCCC2)cc1`, 0.78%. As for `O=c1cnnc(Nc2ccccc2F)[nH]1`, the figure is 6.52%; as for `O=C(Nc1ccc(Br)cn1)c1ccc([N+](=O)[O-])cc1Cl`, 0.87%; as for `Cc1cc(F)ccc1S(=O)(=O)N1CCCOC1CNC(=O)C(=O)NCCC1=CCCCC1` (stereo not drawn), -6.72%. To `COc1cc(C(=O)N[C@@H](C)C(=O)NCc2ccco2)cc(OC)c1OC` belongs 5.84%. For the molecule `Cc1cccc(C)c1N1CCN(S(=O)(=O)N2CCCCC2)CC1`, the inhibition is -5.18%. To `CCN1CCC2(CCN(Cc3cn[nH]c3-c3ccc(OC)c(F)c3)C2)C1` (stereo not drawn) belongs -1.36%; to `O=c1c2cc3c(=O)n(CC4CCCO4)c(=O)c3cc2c(=O)n1CC1CCCO1` (stereo not drawn), 0.88%; to `Cn1cccc1C(C#N)c1ccccc1C#N` (stereo not drawn), 2.41%. As for `Cc1cc(/C=N/NC(=O)CC2(C)OCCO2)c(C)n1-c1ccc(Cl)c(Cl)c1`, the figure is -8.27%; as for `CCCCCCCCn1c2c(c(=N)c3c1CCC3)CCCC2`, 28.8% (active); as for `Cc1nn(Cc2ccc(Cl)cc2)c(Cl)c1/C=N/NC(=O)CNc1ccccc1F`, -10.4%. As for `O=C(c1ccc(Cl)cc1)c1cnc(Nc2ccccc2)s1`, the figure is 25.8% (active); as for `COc1ccc(NC(=S)NCC2CCN(c3ccc(OC)cc3)C2)cc1` (stereo not drawn), -0.81%; as for `COc1ccc(C2CC(c3cccs3)=NN2c2ccc(F)cc2)cc1OC` (stereo not drawn), 5.58%.

Regarding `COc1cc(OC)c(C(=O)Nc2ccccc2-c2ccccc2)cc1OC`, the inhibition is -14%. In the case of `COCCNC(=O)NC(=O)COC(=O)C1(c2ccc(Cl)cc2)CC1`, the inhibition was 1.43%.

With `O=C(OCC(=O)c1c[nH]c2ccccc12)c1cccc(O)c1`, the inhibition is -10%. As to `Cc1nn(C)c(C)c1CN(C(=O)CCc1nnc(Cc2c[nH]c3ccccc23)o1)C(C)C`, the inhibition is -4.71%.

With `O=C(Cc1csc(Nc2nc(=S)[nH]c3ccccc23)n1)NCCCN1CCN(c2cccc(Cl)c2)CC1`, the inhibition was -1.51%. With `O=C(NCc1ccc2c(c1)OCO2)c1ccc2c(c1)C(=O)N(CC1CCCO1)C2=O` (stereo not drawn), the inhibition was 16.9%. For the molecule `Fc1cccc2ncnc(OCc3ccccc3)c12`, the inhibition is -8.75%. As for `O=C(Cn1nnc(-c2ccccc2)n1)N/N=C/c1ccc(-c2ccc(Cl)cc2)o1`, the inhibition is 8.21%. As for `O=C(CNC1CCCCC1)NCC1(c2ccccc2)CCCC1`, the figure is -4.02%; as for `CC(C)(C)C(=O)c1cnc(Nc2ccccc2)s1`, -8.48%; as for `CCOC(=O)CSc1nc(C)cc2c1C(=O)OC2`, 8.27%.

Regarding `COc1ccccc1-c1nc(SC)n[nH]1`, the inhibition is -2.94%. To `CN(C)c1ccc(C=NCCc2ccc(S(N)(=O)=O)cc2)cc1` belongs -10.3%; to `CCN(CC)c1ccc2cc(C(=O)O)c(=O)oc2c1`, 2.27%; to `COc1cc(/C=N/O)ccc1OCc1ccc([N+](=O)[O-])cc1`, -3.68%.

With `CC/S(CC1CC1(Cl)Cl)=N\S(=O)(=O)c1ccc(C)cc1` (stereo not drawn), the inhibition was -3.44%. To `CC1CCN(c2ccc([N+](=O)[O-])cc2C(N)=O)CC1` belongs 12.4%; to `CCn1c2ccccc2c2cc(NC(=O)C/C(C)=N/NC(=O)c3ccccc3N)ccc21`, -6.09%.

Take `CC(=O)Nc1ccc(NC(=O)COc2ccc(S(=O)(=O)NC(C)c3ccccc3)cc2)cc1` (stereo not drawn): the inhibition was -6.49%. In the case of `COCCCNC(=S)NNC(=O)C(O)(c1ccccc1)c1ccccc1`, the inhibition was 1.88%. `CCCn1nnc(NC(=O)COc2ccc(CC)cc2)n1`: the inhibition is 9.27%. Take `O=C(Nc1ccccc1Cl)c1ccc2nsnc2c1`: the inhibition is 7.26%.

Take `CCc1cccc(NC(=O)CCC(=O)O)c1`: the inhibition is -11%. To `CCCCCCn1c(CN2CCCCC2)nc2c1c(=O)n(C)c(=O)n2C` belongs 3.83%. As for `CC(=O)Nc1ccc(S(=O)(=O)NC(C)C(=O)OCC(=O)NC2CCCC2)cc1` (stereo not drawn), the figure is -2.35%. Consider `COc1cc(OC)cc(-c2nnc(N(C)C(=O)c3ccncc3)s2)c1`, for which the inhibition is 11.3%.
